According to the supplement of paper PMC7724964:

Legend:
Assay in all cases: phage ELISA signal ratio (GST-PRM binding over GST background); higher = stronger binding of peptide-phage to the PRM
[1] = target: T1, GNAZ 2-355 G-alpha (domain begin residue: 2, domain end residue: 355), P19086
T1 chain: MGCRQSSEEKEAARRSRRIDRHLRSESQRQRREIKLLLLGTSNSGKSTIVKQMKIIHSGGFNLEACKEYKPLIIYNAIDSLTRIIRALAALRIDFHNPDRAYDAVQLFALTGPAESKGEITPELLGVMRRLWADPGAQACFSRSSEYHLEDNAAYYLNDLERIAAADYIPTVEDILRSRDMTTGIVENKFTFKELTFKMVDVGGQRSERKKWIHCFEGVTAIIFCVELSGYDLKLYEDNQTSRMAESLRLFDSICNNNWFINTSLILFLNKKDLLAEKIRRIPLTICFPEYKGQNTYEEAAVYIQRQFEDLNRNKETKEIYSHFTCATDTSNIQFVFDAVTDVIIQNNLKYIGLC
Outline: (§1)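 An M13 phage library with randomized hexadecapeptides on the gene-8 major coat protein, each peptide lacking cysteine and flanked by glycine, was selected for five rounds against human peptide recognition domains fused to the C-terminus of glutathione S-transferase (GST) and expressed in 96-well plates. Approximately 48 clones from rounds 4 and 5 went to phage ELISA. The reported value is the ELISA signal on the GST-domain fusion over the signal on GST alone, and positive clones were sequenced.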

[2] = target: GNAI1 2-354 G-alpha (domain begin residue: 2, domain end residue: 354), P63096
Outline: as §1

[3] = target: T2, GNAQ 2-359 G-alpha (domain begin residue: 2, domain end residue: 359), P50148
T2 chain: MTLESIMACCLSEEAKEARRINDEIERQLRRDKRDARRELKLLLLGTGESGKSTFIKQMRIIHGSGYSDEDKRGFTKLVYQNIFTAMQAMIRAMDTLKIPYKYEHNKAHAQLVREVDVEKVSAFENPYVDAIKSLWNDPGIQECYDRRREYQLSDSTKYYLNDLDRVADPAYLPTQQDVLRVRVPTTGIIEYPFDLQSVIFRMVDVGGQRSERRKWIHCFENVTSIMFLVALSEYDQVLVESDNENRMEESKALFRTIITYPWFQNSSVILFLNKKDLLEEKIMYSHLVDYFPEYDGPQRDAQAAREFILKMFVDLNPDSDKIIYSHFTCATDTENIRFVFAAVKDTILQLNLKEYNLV
Outline: as §1

Chain of GNAI1 2-354 G-alpha (domain begin residue: 2, domain end residue: 354), P63096 (P63096 whole entry): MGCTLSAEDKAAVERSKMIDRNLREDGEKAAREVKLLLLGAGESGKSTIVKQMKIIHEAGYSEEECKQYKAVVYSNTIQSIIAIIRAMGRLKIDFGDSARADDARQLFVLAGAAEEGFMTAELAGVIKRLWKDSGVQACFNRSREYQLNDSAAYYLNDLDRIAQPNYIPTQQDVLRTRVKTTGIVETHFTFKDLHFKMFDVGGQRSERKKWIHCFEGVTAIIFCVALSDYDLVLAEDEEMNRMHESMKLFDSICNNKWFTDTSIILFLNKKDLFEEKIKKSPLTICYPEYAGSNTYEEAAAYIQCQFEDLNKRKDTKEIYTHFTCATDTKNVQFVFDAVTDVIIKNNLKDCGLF

Binder: HEEGMAEQWFWLHFAP
- phage ELISA signal ratio [1]: 11.9

Binder: DAHWWEEPWFIKSQEE
- phage ELISA signal ratio [2]: 13.8

Binder: MPFDHWTMDDVEMLVL
- phage ELISA signal ratio [1]: 17.5

Binder: SMEWWSKGDVSLIDIS
- phage ELISA signal ratio [1]: 4.45

Binder: IPDWLVDYEWGQWVEG
- phage ELISA signal ratio [2]: 31.6

Binder: PGSENEAEYWFNIMRQ
- phage ELISA signal ratio [1]: 19.7

Binder: WWEAPWAMEMLDEETG
- phage ELISA signal ratio [2]: 16.6

Binder: EDSGLEWFMQWSHGYV
- phage ELISA signal ratio [1]: 13.9

Binder: EWSWSDSMHQFMNENT
- phage ELISA signal ratio [1]: 27.6

Binder: YHDTGLSNEWFMIRYF
- phage ELISA signal ratio [2]: 18

Binder: ITAEWQAREEYKLRVQ
- phage ELISA signal ratio [3]: 29.2

Binder: WRWDEYDHQFVEEVQM
- phage ELISA signal ratio [1]: 25.2

Binder: HDVEPIWSMPWWQMDY
- phage ELISA signal ratio [1]: 17.6

Binder: AWQISEEWKVREAYQQ
- phage ELISA signal ratio [3]: 25.5

Binder: WETWFEQKEVLIDAYY
- phage ELISA signal ratio [1]: 14.6

Binder: QWEFEHDATLLVLEQM
- phage ELISA signal ratio [1]: 26.5

Binder: VSYEWWMPGDTQMMEV
- phage ELISA signal ratio [1]: 11.2

Binder: HAWWYNENLDQWVDTS
- phage ELISA signal ratio [1]: 16.7

Binder: WSLMDDVSPWWEMEQI
- phage ELISA signal ratio [1]: 20.5

Binder: QWPTYSQWMTRDEILI
- phage ELISA signal ratio [1]: 3.11

Binder: SVPWYSEPWAIDMMSF
- phage ELISA signal ratio [2]: 49.6

Binder: PQQHFWEMDVPMIQLW
- phage ELISA signal ratio [1]: 8.66

Binder: NEWDIPLLDLTMLPWA
- phage ELISA signal ratio [1]: 8.79

Binder: WVWDYSQDQWVPASVQ
- phage ELISA signal ratio [1]: 17.2

Binder: DVEPLWSQWVTWDWQE
- phage ELISA signal ratio [1]: 11.1

Binder: DVPPLWMMAEYSFPWE
- phage ELISA signal ratio [1]: 5.11

Binder: DMTRAVFWEFWDHLDV
- phage ELISA signal ratio [1]: 7.78

Binder: IVVGDWENEWFAHLVK
- phage ELISA signal ratio [2]: 4.48

Binder: MLPFQDWYTQDDVLMN
- phage ELISA signal ratio [1]: 17.6
